# Reference: PubChem BioAssay AID2184 (The Scripps Research Institute Molecular Screening Center, 2009)
# The list shows a part of the results. Calls of active or inactive are those of the source. Cut-off read from the data, not from the text of the source: active = inhibition above about 0.66%; inactive = the rest.
# Biological target: Beta-lactamase TEM (Escherichia coli) (UniProt P62593)
# Experiment: Serine beta-lactamase TEM-1 inhibition, biochemical epi-absorbance counter-screen for IMP-1/VIM-2 inhibitor program (AID 2184)
# Settings: TEM-1 beta-lactamase, nitrocefin absorbance inhibition; at 5.6 µM; active compounds read high
# Sequence of Beta-lactamase TEM (Escherichia coli) (P62593 whole entry, looked up): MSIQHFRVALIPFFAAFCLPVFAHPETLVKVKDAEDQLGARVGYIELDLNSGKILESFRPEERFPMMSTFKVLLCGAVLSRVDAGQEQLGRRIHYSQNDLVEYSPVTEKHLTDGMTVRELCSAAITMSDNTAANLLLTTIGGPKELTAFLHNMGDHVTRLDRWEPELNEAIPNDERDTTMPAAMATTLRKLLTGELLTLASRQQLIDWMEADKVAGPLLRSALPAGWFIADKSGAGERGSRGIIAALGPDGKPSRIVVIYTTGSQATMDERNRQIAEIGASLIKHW
row,Compound,inhibition
1,CN1C(=O)c2cccc3c(N)ccc(c23)C1=O,49.7% (active)
2,NS(=O)(=O)c1ccc(NC(=O)COC(=O)c2c3c(nc4ccccc24)/C(=C\c2ccc4c(c2)OCO4)CCC3)cc1,-4.87% (inactive)
3,Oc1ccc2ccc3cccc[n+]3c2c1,25.5% (active)
4,Nc1c(C(=O)c2cccs2)sc2nsc(SCCN3CCCCC3)c12,23.4% (active)
5,c1ccc(-c2nccc(-c3ccc(-n4cnc5ccccc54)cc3)n2)nc1,-3.39% (inactive)
6,Cc1cc2nc3c(=O)n(Cc4ccccc4)c(=O)[nH]c3nc2cc1N,30.2% (active)
7,C/C(=N\Nc1ccc(S(N)(=O)=O)cc1[N+](=O)[O-])c1cccs1,1.6% (active)
8,COc1cc(/C=C2/SC(=S)N(Cc3ccccc3)C2=O)cc(OC)c1O,12.7% (active)
9,CCC(=C/c1sc2ccc3ccccc3c2[n+]1C)/C=C1\Sc2ccc3ccccc3c2N1C,-0.12% (inactive)
10,Cc1nn(C)cc1N1C(=O)c2cccc3c(N)ccc(c23)C1=O,43.9% (active)
11,NC(=O)c1ccc(NC(=O)COC(=O)c2c3c(nc4ccccc24)/C(=C\c2ccc4c(c2)OCO4)CCC3)cc1,-4.26% (inactive)
